The structures appear in SMILES notation. This is part of a sample that, as a whole, favours compounds with a hit. Of some 83,000 tested, about 20% had one in any assay.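 Assay: single dose, 48 h. Readout: percent growth (0 = no net growth; negative = cell death). Active: <10.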 Values without a mark were called inactive. Calls of active or inactive are those of the source.

The test has as its system MDA-MB-468 breast. The test can be described thus: NCI-60 one-dose screen, 48 h (100 = growth as untreated, 0 = no growth, -100 = all killed). As to conditions: 10 µM unless noted.
`NCCCNc1nc2ccccc2c2c(=O)c3cc(Cl)ccc3sc12`: the growth is -19.1% (active).
The same measure for `CC1(C)C(N)=Nc2cc(OCCCN3Cc4ccc(OCCc5cn(CC(=O)N6CCC(CCN7CCCC7)CC6)nn5)cc4C3)c(OCC3CC3)cc21`: 108%; for `COc1cc(/C=C/C(=O)c2ccc(NC(=O)CN3CCN(c4cc5c(cc4F)c(=O)c(C(=O)O)cn5C4CC4)CC3)cc2)cc(OC)c1OC`: -1.82% (active); for `O=C(CNc1ccc2c(c1)C(=O)c1ccccc1C2=O)Nc1ccc2c(c1)C(=O)c1ccccc1C2=O`: -87.4% (active).
The same measure for `CC(O)/C=C/C=C/C(O)CC/C=C/C(=O)NCC(C)(C)O` (stereo not given): 102%; for `CCOC(=O)c1c(C(=O)OCC)c2cc(-c3ccn4c(C(=O)c5ccccc5)c(C(=O)OCC)c(C(=O)OCC)c4c3)ccn2c1C(=O)c1ccccc1`: 106%.
Turning to `Cc1cc(C(NC(=O)CCCCCNc2cccc3c2C(=O)N(C2CCC(=O)NC2=O)C3=O)c2ccc3c(c2)OC(F)(F)O3)c(O)c2ncccc12` (stereo not given), the growth is 69%.
For the compound `CCOC(=O)CCN(CCC(=O)OCC)c1ccccc1`, the growth is 96.6%.
The value for `CC(=O)N1C(=S)NC(=O)C1CC(C)C` (stereo not given) was 100%; that for `CC(=O)NNC(=S)N/C=C/c1c(C)ccc([N+](=O)[O-])c1[N+](=O)[O-]` was 98.8%.
The value for `O=C(Nc1cccc(-n2cc(-c3ccncc3)c(-c3ccc(O)c(Cl)c3)n2)c1)c1ccc(Cl)c(Cl)c1` was 68.9%; that for `O=C(CBr)CN1C(=O)c2ccccc2C1=O` was 103%; that for `O=C(Nc1ccc(-c2nc3ccc(NC(=O)c4ccc(Cl)cc4)cc3[nH]2)cc1)c1ccc(Cl)cc1` was -10.8% (active).
The value for `CC(=O)OCC(COC(C)=O)(COC(C)=O)COC(C)=O` was 102%.
As for `CCCCCCCCN(CCO)CCCCCCCC`, the growth was 98.7%.
The value for `O=C(/C(=C\c1ccc([N+](=O)[O-])cc1)S(=O)Cc1ccc(F)cc1)c1ccc(F)cc1` (stereo not given) was 16.3%; that for `CC(C)=CCC/C(C)=C/CC/C(C)=C/CC/C(C)=C/CSC[C@H](NC(=O)CCCCCN1CCN(C)CC1)C(=O)NC1CCCCC1` was 79.2%.
The same measure for `COc1cc(CNC(=O)CCCCC[P+](c2ccccc2)(c2ccccc2)c2ccccc2)c(OC)c2c1OCO2`: 6.74% (active); for `c1ccc(-c2n(Cc3ccc4ccccc4n3)cc[n+]2Cc2ccc3ccccc3n2)cc1`: -12.3% (active).
The value for `COc1ccc(-n2ncc3c2ccc2cc(S(=O)(=O)c4ccccc4)c(=O)n(C)c23)cc1` was 94.5%; that for `COC(=O)c1nc(-c2ccccc2)oc1S(=O)(=O)N(C)CCO` was 6.31% (active).
For `O=[N+]([O-])c1cccc(-c2nc3sccn3c2-c2ccnc(NCCCNS(=O)(=O)c3ccc(C(F)(F)F)cc3)n2)c1`, the growth was 22.8%.
The same measure for `COc1ccc(-c2cc(-c3ccc(N(C)C)cc3)nc(NC(=O)c3cccnc3)n2)cc1`: 106%.
Regarding `O=C(/C=C/c1cccnc1)NCCCCC1CCCN(C(=O)c2ccccc2)C1` (stereo not given), the growth is 87.9%.
In the case of `CC1(C)CC[C@]2(C(N)=O)CC[C@]3(C)C(=CC[C@@H]4[C@@]5(C)C/C(=C/c6ccncc6)C(=O)C(C)(C)[C@@H]5CC[C@]43C)[C@@H]2C1`, the growth was -25.2% [100 µM] (active).
The same measure for `COc1cc(C2NC(c3cc(OC)c(OC)c(OC)c3)C(C#N)(C#N)C2(C#N)C#N)cc(OC)c1OC` (stereo not given): 93.2%; for `N#Cc1c(-c2ccccc2)nc(SCc2nnc(-c3ccc(Cl)cc3)o2)[nH]c1=O`: 103%.
The same measure for `Cc1ncc(-c2ccnc(Nc3ccc(S(C)(=O)=O)cc3)n2)n1C(C)C`: -48.8% (active).
The same measure for `COc1ccc(-c2nnc(SCc3ccc(O)c4ncccc34)n2-c2ccccc2)cc1`: 10.3%; for `Cn1cc(-c2nn3cc(-c4ccncc4)nc3s2)c2cc(F)ccc21`: 54.6%; for `Cc1ccc(S(=O)(=O)n2cc(C(=O)C(=O)Nc3ccncc3)c3ccccc32)cc1`: 1.96% (active).
`COC(=O)c1nc(-c2ccccc2)oc1S(=O)(=O)NCC(c1ccc(Cl)cc1)N1CCOCC1` (stereo not given): the growth is 29.9%.
The value for `CCCn1cnc2c(c1=N)C(c1ccc(OC)cc1)c1sc3c(CC)cccc3c1O2` (stereo not given) was 39.4%; that for `NCCNc1nc2ccc(F)cc2c2c(=O)c3cc(F)ccc3sc12` was 45.3%; that for `C/C=C/C1OC23CCCCC2C(C#N)(C(=N)O3)C1(C#N)C#N` (stereo not given) was 77.7%.

The values above are taken from PubChem BioAssay (NCI).
